Reference: PubChem BioAssay (NCATS)
Records with an inconclusive call do not appear. A call without a number means that no potency is given here. Calls of active or inactive are those of the source. The call rests on the fitted dose curve; in most records, active means well fitted cell-killing curve with a large enough effect; inconclusive means small, poorly fitted or top-dose-only effect, or effect the other way; inactive means no such curve, though single readings can be large or run the other way.

Experiment: Quantitative highthroughput screen to assess conditional lethalithy of NOMO1 cells grown in Human Plasma-Like Medium with dialyzed fetal bovine serum (HPLM+ds) (AID 1963878); further: nearly all actives have a fitted effect of over 35% in size
Conditions: NOMO1 AML cells in HPLM+ds, CellTiter-Glo viability, 48 h; series mostly up to 45.8 µM
Description: Assay Provider: Jason Cantor Ph.D.
Department of Biochemistry
University of Wisconsin-Madison, Madison, WI, USA
Chemical screening studies have identified drug sensitivities across hundreds of cancer cell lines but most putative therapeutics fail to translate. Discovery and development of drug candidates in models that more accurately reflect nutrient levels in human blood is a major challenge. Here we performed high-throughput screens in conventional versus Human Plasma-Like Medium (HPLM) to identify compounds that were "missed" when screening using the artificial culture condition. Sets of conditional anticancer compounds spanned phases of clinical development and included non-oncology drugs were assessed. […] We also traced conditional phenotypes for several chemotherapeutics to availability of HPLM-specific metabolites and confirmed others for compounds whose reported targets are encoded by nonessential genes. Our findings establish generalizable strategies for exploiting conditional lethality in HPLM to reveal therapeutic candidates and mechanisms of action in cancer cells.
Described herein are the results of each viability screens against three cell lines: NOMO1 (an acute myeloid leukemia cell line); P12-Ichikawa (a T-cell acute lymphoblastic leukemia); and SEM (a B-cell ALL). Each assay was screened using 3 different cell culture media: homemade human plasma-Like medium with 10% dialyzed fetal bovine serum (HPLM+ds); RPMI1640 with 10% untreated FBS and 5mM glucose (RPMI+s); and RPMI1640 with 10% dialyzed fetal bovine serum and 5 mM glucose (RPMI+ds).
PROTOCOL TABLE (as described by Inglese J, Shamu CE and Guy RK. 2007)
SEQUENCE No. (e.g., 1, 2, 3, etc.); […] (e.g., Cells, Incubation, Reagent, etc.); VALUE and DESCRIPTION.
1; Cells; 5 uL; white, solid bottom 1536-well Greiner assay plate.
2; Compounds; 23 nL; Kalypsis pin tool (Wako USA) equipped with a 1536-well pin head to transfer to the assay plates.
3; Incubation; 48 hours; 37C incubation.
4; Reagent; 3 uL; CellTiter Glo (Promega).
5; Incubation; 5 min, room temperature
6; Detection; Luminescence, Viewlux PerkinElmer.
NOTES (numbers refer to Sequence numbers above)
1. Briefly, 5 ul of cell reagent was dispensed using a Multidrop Combi Dispenser. The NOMO1 and SEM cells were plated at 500 cells/well and the P12-Ichikawa line at 1000 cells/well.
2. After seeding the cells, 23 nL of MIPE 4.1 library compounds (in DMSO) were added to each plate using a Kalypsys 1536 Pintool dispenser. Bortezomib at final concentration of […] and DMSO were added to each plate as positive and negative controls respectively. For each screen, MIPE 4.1 compounds were added over an eleven-point concentration range […] in 3-fold dilutions.
3. Each plate was covered with a stainless steel gasketed lid to prevent evaporation and incubated for 48 hour at 37C, 95% relative humidity, and 5% CO2.
4-5. Three microliter CellTilter-GloTM luminescent substrate mix (Promega) reagent was added to the assay plate and incubated at room temperature for 5 min.
6. The luminescence signal was measured using a ViewLux (PerkinElmer) multiplate reader with a 2 second exposure time per plate. Data for each compound were normalized as percent viability such that measurements for DMSO and the empty well controls in each plate were defined as 100% and 0%, respectively.
Potency means the concentration at half of the fitted maximal effect.

| SMILES | Potency |
| --- | --- |
| CCOC(=O)[C@H](CCc1ccccc1)N[C@H]1CCc2ccccc2N(CC(=O)O)C1=O | 16.6 µM (active) |
| Cc1ccccc1N1C(=O)c2cc(S(N)(=O)=O)c(Cl)cc2NC1C (stereo not given) | inactive |
| CN1C[C@H]2c3ccccc3Oc3ccc(Cl)cc3[C@@H]2C1 | inactive |
| CC1(C)Cc2c(sc(NC(=S)NC(=O)c3ccccc3)c2C(=O)O)CO1 | inactive |
| O=C(O)c1c(Cl)c(Cl)c(Cl)c(Cl)c1-c1c2cc(I)c(=O)c(I)c-2oc2c(I)c(O)c(I)cc12 | inactive |
| CN(C)c1ccc(-c2nc3ncc(Cl)c(N4CCN(CC(=O)Nc5nccs5)CC4)c3[nH]2)cc1 | 18.7 µM (active) |
| CC(C[N+](C)(C)C)OC(N)=O (stereo not given) | inactive |
| N#Cc1c(N(CC(=O)O)CC(=O)O)sc(C(=O)O)c1CC(=O)O | inactive |
| Cc1ccc(S(=O)(=O)Nc2nc3ccccc3nc2Nc2ccc3nsnc3c2)cc1 | 1.02 µM (active) |
| O=C(NCc1ccncc1)C12C[C@H]3C[C@@H](C1)CC(c1ccc(Cl)cc1)(C3)C2 | 18.7 µM (active) |
| CC(C=CC(=O)NO)=C[C@@H](C)C(=O)c1ccc(N(C)C)cc1 | 1.66 µM (active) |
| CNC[C@H](O)c1ccc(O)c(O)c1 | inactive |
| C#Cc1cccc(Nc2ncnc3cc(OCCOC)c(OCCO)cc23)c1 | 9.35 µM (active) |
| N#Cc1ccc(COC[C@H]2O[C@@H](n3c(NCc4ccc(Cl)c(Cl)c4)nc4c(N)ncnc43)[C@@H](O)[C@@H]2O)cc1 | 7.43 µM (active) |
| O=c1[nH]c(-c2ccc(C(F)(F)F)cc2)nc2c1CSCC2 | inactive |
| Cc1ccc(-c2ncn(-c3ccc(Nc4nccc(-c5cccc(N6CCOCC6)c5)n4)cc3)n2)cn1 | 0.296 µM (active) |
| O=S(=O)(O)CCSSCCS(=O)(=O)O | inactive |
| N#Cc1c(O)c2c(-c3ccc(-c4ccccc4O)cc3)csc2[nH]c1=O | inactive |
| CC(C)Cc1ccc(C(C)C(=O)O)cc1 (stereo not given) | inactive |
| NS(=O)(=O)c1ccc(NC2=CC(=O)c3ccccc3C2=O)cc1 | inactive |

| SMILES | Potency |
| --- | --- |
| Cc1nc(Nc2n[nH]c3c2CN(C(=O)N[C@H](CN(C)C)c2ccccc2)C3(C)C)c2sccc2n1 | 1.48 µM (active) |
| CC(=O)N1CCN(c2ccc(OCc3nn(C)c(C)c3-c3cccc4c(CCCOc5cccc6ccccc56)c(C(=O)O)n(Cc5cccnc5)c34)cc2)CC1 | 2.35 µM (active) |
| CN(C)CCCC1(c2ccc(F)cc2)OCc2cc(C#N)ccc21 (stereo not given) | inactive |
| Cc1c(C)c2c(c(C)c1O)CCC(C)(COc1ccc(CC3SC(=O)NC3=O)cc1)O2 (stereo not given) | inactive |
| Cc1cccc(CN2CCN(C(c3ccccc3)c3ccc(Cl)cc3)CC2)c1 (stereo not given) | inactive |
| NC[C@H](O)c1ccc(O)c(O)c1 | inactive |
| Cc1ccc(NC(=O)C2(c3ccc4c(c3)OC(F)(F)O4)CC2)nc1-c1cccc(C(=O)O)c1 | 0.187 µM (active) |
| O=C(c1ccccc1)c1ccc2n1CCC2C(=O)O (stereo not given) | inactive |
| Cc1cnc(Nc2cccc(CN3CCOCC3)c2)nc1Nc1cccc(S(=O)(=O)NC(C)(C)C)c1 | inactive |
| CCCCOc1ccc(CC(=O)NO)cc1 | inactive |
| CC1(C)CC(=O)c2c(C(F)(F)F)nn(-c3ccc(C(N)=O)c(NC4CCC(OC(=O)CN)CC4)c3)c2C1 (stereo not given) | 0.332 µM (active) |
| Cc1cn([C@@H]2O[C@H](CO)[C@@H](O)[C@H]2F)c(=O)[nH]c1=O | inactive |
| COc1ccc(C2=N[C@H](c3ccc(Cl)cc3)[C@H](c3ccc(Cl)cc3)N2C(=O)N2CCNC(=O)C2)c(OC(C)C)c1 | 10.5 µM (active) |
| CC(=O)Nc1sc2c(c1-c1nc3ccccc3s1)CNC2 | inactive |
| Cc1c(CCOc2ccc(C(=O)O)cc2)c2cc(Cl)ccc2n1C(c1ccccc1)c1ccccc1 | inactive |
| CC(C)(O)[C@H]1CC[C@@](C)([C@H]2[C@@H](O)C[C@@]3(C)[C@@H]4C[C@H](O[C@@H]5O[C@H](CO)[C@@H](O)[C@H](O)[C@@H]5O)[C@H]5C(C)(C)[C@@H](O[C@@H]6OC[C@@H](O)[C@H](O)[C@@H]6O)CC[C@@]56C[C@@]46CC[C@]23C)O1 | inactive |
| O=C1c2cccc(O)c2C(=O)c2c(O)cc(CO)cc21 | inactive |
| CC1(C)CCC[C@@]2(C)[C@@H]1CC[C@@]1(C)OC(=O)C[C@H]21 | inactive |
| CNC(=O)c1nn(C)c2c1C(C)(C)Cc1cnc(Nc3ccc(N4CCN(C)CC4)cc3)nc1-2 | 8.33 µM (active) |
| C[C@@]12C(=O)OC(=O)[C@@]1(C)C1CCC2O1 | 6.62 µM (active) |
